High-throughput results deposited in PubChem BioAssay by National Center for Advancing Translational Sciences (NCATS).
Pol iota inh – qHTS for Inhibitors of Polymerase Iota | Pol iota fluorescent replication assay, 10 min | Potency, µM (highest dose often 115 µM), without a hit: top-dose activity, negative = inhibition, usual class: inhibitors | 390,000 compounds, 1% hits
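Fluorescent replication assay read twice, at 0 min and 10 min after adding 50 nM (final) substrate. Enzyme (10 nM) and compounds were first incubated 15 min at room temperature; enzyme-free buffer wells were negative controls.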
GLS inh – qHTS for Inhibitors of Glutaminase (GLS). Glutaminase kidney isoform, mitochondrial (Homo sapiens), O94925. GLS enzymatic activity, qHTS titration. Potency, µM (top dose mostly 45.5 µM), for inactives: top-dose activity change, negative = inhibition, usual class: inhibitors. 410,000 compounds, 0.21% hits; note: % is set by controls: 0 for no effect and ±100 for the full control effect
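hKGA in 45 mM KH2PO4 pH 8.2, 0.02% Tween-20 with pin-transferred compounds; 1 mM L-glutamine (stock) plus glutamate oxidase/HRP/Amplex Red coupling added. Fluorescence read initially and after 30 min at RT.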
GCN5L2 inh – qHTS Assay for Inhibitors of GCN5L2; GCN5L2 HAT assay, ThioGlo1 CoA-SH fluorescence; Potency, µM (series often up to 58.9 µM), without a hit: top-dose activity change, negative = inhibition, usual class: inhibitors; 390,000 compounds, 0.21% hits; AID 504327, 2011; note: % is set by controls: 0 for no effect and ±100 for the full control effect
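qHTS, 1536-well. 20nM enzyme, pH 7.5 HEPES/EDTA/Tween-20 buffer; 15 min compound preinc., RT. Start: 75uM H3(1-25), 70uM AcCoA, 50uM ThioGlo1. Read Ex340/Em540 at t=0 (autofluorescence flag) and t=20 min.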
Pol beta inh – qHTS Assay for Inhibitors of DNA Polymerase Beta; P06746; Pol beta primer extension/strand displacement, fluorescence kinetic; Potency, µM (series often up to 114 µM), for inactives: top-dose activity change, negative = inhibition, actives largely listed as inhibitors; 340,000 compounds, 1.3% hits; AID 485314, 2010; note: % is set by controls: 0 for no effect and ±100 for the full control effect
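10 nM enzyme + cpd, 15 min RT; start with substrate 50 nM final; read 0 min and after 10 min RT. Corrected, normalized data; 4-parameter Hill curve fit.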
POLK inh – qHTS for Inhibitors of Polymerase Kappa | purified Pol kappa, fluorescent DNA synthesis assay, 10 min | Potency, µM (highest dose often 107 µM), without a hit: at the top dose activity, negative = inhibition, most hits filed as inhibitors | 400,000 compounds, 0.53% hits | AID 588579, 2011; note: % is set by controls: 0 for no effect and ±100 for the full control effect
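Kinetic fluorescence screen: compound preincubated 15 min RT with 10 nM enzyme; 50 nM substrate (final) initiates; reads at 0/10 min.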
POLH inh – qHTS for Inhibitors of Polymerase Eta; DNA polymerase eta (Homo sapiens), Q9Y253; recombinant Pol eta, fluorescent DNA replication assay; Potency, µM (highest dose often 114 µM), without a hit: at the top dose activity change, negative = inhibition, most hits filed as inhibitors; 390,000 compounds, 1.2% hits; note: % is set by controls: 0 for no effect and ±100 for the full control effect
Target sequence (Q9Y253 whole entry, looked up): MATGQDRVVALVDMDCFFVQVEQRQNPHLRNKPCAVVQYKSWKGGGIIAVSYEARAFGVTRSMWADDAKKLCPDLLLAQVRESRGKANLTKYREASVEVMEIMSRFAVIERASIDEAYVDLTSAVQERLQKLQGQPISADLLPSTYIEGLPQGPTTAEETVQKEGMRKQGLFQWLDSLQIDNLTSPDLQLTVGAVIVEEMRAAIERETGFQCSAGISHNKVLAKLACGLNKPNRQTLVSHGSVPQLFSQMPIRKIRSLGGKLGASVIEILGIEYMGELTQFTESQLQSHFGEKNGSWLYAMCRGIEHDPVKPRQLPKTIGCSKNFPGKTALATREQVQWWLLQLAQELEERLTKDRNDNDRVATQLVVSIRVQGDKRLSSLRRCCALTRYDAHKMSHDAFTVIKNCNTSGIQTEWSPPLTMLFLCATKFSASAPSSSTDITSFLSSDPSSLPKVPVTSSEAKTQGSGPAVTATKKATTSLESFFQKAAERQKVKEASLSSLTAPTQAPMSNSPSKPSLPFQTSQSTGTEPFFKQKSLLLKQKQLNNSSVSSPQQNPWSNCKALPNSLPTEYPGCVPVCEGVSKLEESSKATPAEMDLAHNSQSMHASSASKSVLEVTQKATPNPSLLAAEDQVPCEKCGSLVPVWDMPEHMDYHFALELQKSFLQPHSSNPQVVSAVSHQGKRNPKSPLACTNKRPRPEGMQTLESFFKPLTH
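Pol eta (10 nM) was preincubated with compounds for 15 min at room temperature, after which fluorescent replication substrate (50 nM final) was added to start the reaction. Fluorescence was read kinetically at 0 and 10 min.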
Starred values were filed as active, the others as inactive; ? = inconclusive; . = no result shown; ! = a repeat was not active; [ ] = dose if it differs, or a comment. An excerpt weighted towards active compounds, which were near 2.4% of everything screened. Calls come from the whole dose curve; as a rule, active = well fitted inhibition curve with a large enough effect; inconclusive = small, poorly fitted or top-dose-only effect, or another doubt; inactive = no such curve, though single readings can be large or run the other way. Potency is the fitted concentration of half-maximal effect.

SMILES	Pol iota inh	GLS inh	GCN5L2 inh	Pol beta inh	POLK inh	POLH inh
COc1cc(Nc2c(C#N)cnc3cc(OCCCN4CCN(C)CC4)c(OC)cc23)c(Cl)cc1Cl	.	2%	.	.	.	.
N#Cc1c(-c2ccc(F)cc2)cc(-c2ccccc2)nc1SCC(=O)NCC(=O)O	?	-7%	?	45µM*	-12%	-20%
Cc1ccc(Cn2c(=S)[nH]c3ccc(N4CCOCC4)cc3c2=O)o1	14µM*	-6%	?	6%	?	-21%
COc1cc(C=NCc2ccccc2)ccc1O	.	25%	.	.	.	-3%
O=C1/C(=C/c2ccncc2)CCc2ccccc21	-12%	-13%	-17%	0%	6%	79µM*
COc1ccc(C2/C=C\CN(C(=O)C3CCCCC3)C(Cc3ccccc3)C(=O)N2Cc2ccc(F)cc2)cc1 (stereo unspecified)	-3%	.	.	.	-7%	.
O=S(=O)(Nc1ccccc1)c1ccc(-c2cnc(C3CC3)o2)cc1	79µM*	2%	-4%	5%	8%	-13%
COc1cc(/C=N/Nc2ccc(C(=O)O)cc2)ccc1O	?	68%	-21%	25µM*	11%[60.1 µM]	22µM*
COc1ccc(C(=O)COC(=O)c2ccc3c(c2)NC(=O)CS3)c(OC)c1	40µM*	3%	-4%	.	?	?
CN(C)c1ccc(/C=C/c2ccnc3ccccc23)cc1Br	30%	.	.	.	-5%	.
CCOC(=O)c1ccccc1NS(=O)(=O)c1ccccc1F	79µM*	0%	-6%	19%	-20%	-14%
COC(=O)c1cccc(-n2c(C)cc(/C=C3\SC(=O)NC3=O)c2C)c1	.	17%	.	.	.	0%
CN(C)c1nc(NC2CCC(NC(=O)c3ccc(F)c(F)c3)CC2)nc2ccccc12 (stereo unspecified)	.	.	0%	.	?	.
CC(=O)c1ccc(NC(=O)CSc2ccc(-c3ccco3)nn2)cc1	45µM*	-1%	?	28µM*	-14%	?
COc1ccc(CCN2C(=S)NC3CC2(C)Oc2ccc([N+](=O)[O-])cc23)cc1OC (stereo unspecified)	9%	10µM*	-8%	3%	-25%	-11%
O=S(=O)(NCCCCNS(=O)(=O)c1cccc2cccnc12)c1cccc2cccnc12	9%	.	.	.	3%	.
Cc1c([N+](=O)[O-])cc(C(=O)Oc2ccc(Br)cc2C(=S)N2CCCCC2)cc1[N+](=O)[O-]	89µM*	8%	0%	5%	-13%	?
CCOc1c(Cl)cc(C(=O)N(Cc2ccc(N(C)C)cc2)Cc2ccco2)cc1Cl	17%	-17%	-10%	22%	10%	.
O=[N+]([O-])c1ccccc1N/N=C/c1cccc(O)c1O	?	20%	-16%	-16%	-21%	-7%
O=C(CC1C(=O)N(c2ccc(F)cc2)C(=O)N1Cc1cccnc1)Nc1ccc(F)cc1 (stereo unspecified)	5%	-8%	-3%	3%	-23%	-13%
CCc1ccc(NC(=O)CS(=O)CC(=O)Nc2ccc(N3CCOCC3)cc2)cc1 (stereo unspecified)	?	37%	-29%	22µM*	-11%	?
Cc1c(C)c(C)c(/C=C/c2ccnc3ccccc23)c(C)c1C	106%	.	.	.	-13%	.
COc1cccc(OCCOc2ccc(/C=C3\C(=N)N4N=C(S(C)(=O)=O)SC4=NC3=O)cc2OC)c1	?	-3%	-17%	-29%	-31%	-16%
CN(C)c1ccc(/C=C/c2ccnc3ccc(O)cc23)cc1	?	.	.	.	-6%	.
CCN(CC)c1ccc(/C=C/c2sc3ccccc3[n+]2CCCCI)cc1	50µM*	.	.	.	?	.
SMILES	Pol iota inh	GLS inh	GCN5L2 inh	Pol beta inh	POLK inh	POLH inh
CN1CCN(S(=O)(=O)c2ccc(N3CCN(c4ccc(O)cc4)CC3)c([N+](=O)[O-])c2)CC1	?	8.9µM*	4%	.	-13%	-14%
CC1(C)C(=O)Nc2ccccc2N1C(=O)COc1ccc(S(=O)(=O)N2CCOCC2)cc1Cl	?	-14%	-11%	25µM*	-19%	?
O=C(Cc1cccs1)Nc1ccc(F)cc1F	-22%	-2%	-6%	-9%	-38%	79µM*
O=C(COC(=O)c1cn(-c2ccccc2)nc1-c1ccccc1)Nc1ncc(Cl)cc1Cl	?	-8%	-9%	?	?	35µM*
O=C(C[n+]1cccc2cc(Cl)ccc21)c1cccc([N+](=O)[O-])c1	1%	.	.	.	-4%	.
CC[C@]12c3[nH]c4cc(CCC(=O)N(C)C)ccc4c3CCN1C(=O)[C@@H](CC(=O)NCCC1=CCCCC1)C[C@@H]2C(=O)N1CCN(C(=O)c2ccco2)CC1	40%	4%	-2%	.	5%	-17%
CN1CCc2cccc3c2C1Cc1ccc(O)c(O)c1-3 (stereo unspecified)	14µM*!	58%	-10%	-12%[57.1 µM]	1%[60.1 µM]	-2%[57.1 µM]
Cc1ccc(C(=O)OCc2cc(=O)n3nc(-c4cccs4)sc3n2)cc1	?	0%	-6%	18µM*	?	89µM*
O=C(NCc1cccs1)c1cc(-c2ccncc2)nc2ccc(Br)cc12	.	.	20%	40µM*	.	.
COc1cc(/C=C2/C(=N)N3C(=NC2=O)SN=C3S(=O)(=O)C(C)C)ccc1OC(=O)c1ccco1	?	19%	-20%	1%	-14%	79µM*
O=C1c2ccccc2C(=O)c2c([N+](=O)[O-])ccc(O)c21	50µM*	-17%	-2%	?	-36%	32µM*
CCOC(=O)NC1(Nc2cccc(Cl)c2)Oc2ccccc2O1	25µM*	?	43%	4%	?	-11%
O=C(N/N=C/c1ccc(F)cc1)c1cc(-c2ccccn2)nc2ccccc12	16%	5%	-4%	.	-2%	-15%
O=C(COC(=O)c1ccc(Cl)nc1)Nc1ncc(Cl)cc1Cl	87%	10%	-13%	?	-10%	35µM*
COc1ccc(NC(=O)c2sc3nc[nH]c(=O)c3c2C)cc1OC	-1%	-2%	-4%	-2%	-14%[60.1 µM]	2%
COc1ccc(-c2csc(Nc3ccc(S(=O)(=O)Nc4cc(OC)nc(OC)n4)cc3)n2)cc1	-12%	32%	-17%	5%	-9%	89µM*
